The values that follow come from PubChem BioAssay (NCATS).

“And” between values parts separate entries of the source, which are not always exact repeats. Equal entries are not always repeated. Inconclusive results are not listed. Where a structure was tested more than once in an assay, its records may differ in their call. The source made the active and inactive calls. Unless noted, calls come from the whole dose curve; as a rule, active = well fitted curve in the direction sought with a large enough effect; inconclusive = small, poorly fitted or top-dose-only effect, or another doubt; inactive = no such curve, though single readings can be large; an effect the other way counts as inactive or inconclusive.
% is set by controls: 0 for no effect and ±100 for the full control effect.

Cytochrome P450 2C9 (Homo sapiens), sequence (P11712 whole entry, looked up): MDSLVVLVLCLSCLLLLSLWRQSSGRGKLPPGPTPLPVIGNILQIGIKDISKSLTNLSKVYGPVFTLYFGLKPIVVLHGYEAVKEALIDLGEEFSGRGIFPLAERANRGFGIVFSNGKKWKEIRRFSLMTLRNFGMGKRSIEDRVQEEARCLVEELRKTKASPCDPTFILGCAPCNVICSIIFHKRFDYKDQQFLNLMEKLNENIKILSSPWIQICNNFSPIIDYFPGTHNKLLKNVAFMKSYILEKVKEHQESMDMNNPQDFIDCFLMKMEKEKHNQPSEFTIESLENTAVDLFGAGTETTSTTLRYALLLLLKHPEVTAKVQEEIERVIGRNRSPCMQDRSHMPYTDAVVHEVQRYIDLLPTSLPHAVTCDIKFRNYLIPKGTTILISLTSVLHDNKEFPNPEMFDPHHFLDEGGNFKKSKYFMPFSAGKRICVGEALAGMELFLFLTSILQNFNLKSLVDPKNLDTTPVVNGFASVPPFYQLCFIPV
Cytochrome P450 2D6 (Homo sapiens), sequence (P10635 whole entry, looked up): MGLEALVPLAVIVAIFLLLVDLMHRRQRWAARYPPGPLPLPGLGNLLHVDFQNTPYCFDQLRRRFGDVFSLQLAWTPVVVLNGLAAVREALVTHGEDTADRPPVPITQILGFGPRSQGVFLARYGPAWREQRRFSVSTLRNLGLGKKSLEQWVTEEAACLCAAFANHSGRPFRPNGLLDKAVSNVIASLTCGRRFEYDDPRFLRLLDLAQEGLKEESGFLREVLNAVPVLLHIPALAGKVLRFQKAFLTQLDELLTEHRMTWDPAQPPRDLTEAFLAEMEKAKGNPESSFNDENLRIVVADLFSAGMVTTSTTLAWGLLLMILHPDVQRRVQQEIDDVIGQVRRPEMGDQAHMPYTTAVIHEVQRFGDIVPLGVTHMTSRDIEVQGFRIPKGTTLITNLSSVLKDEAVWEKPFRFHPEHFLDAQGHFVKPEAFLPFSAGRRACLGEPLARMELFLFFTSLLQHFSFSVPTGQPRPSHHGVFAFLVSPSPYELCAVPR

Tested on in one test: not listed separately
Nature of the test: Primary qHTS for small molecule stabilizers of the endoplasmic reticulum resident proteome: Secreted ER Calcium Modulated Protein (SERCaMP) assay (AID 1508630). To be noted: SH-SY5Y GLuc-SERCaMP (Gaussia luciferase released on ER calcium loss) secretion, thapsigargin, luminescence; series mostly up to 38.4 µM; activity change, negative = inhibition: at the top concentration. The procedure, abridged:
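The SH-SY5Y reporter protocol was run at 3 concentrations up to 38.3 uM (primary) or 11 concentrations (follow-up): 16 h compound, 100 nM thapsigargin for 4 h, then extracellular luciferase luminescence.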
Turning to `Cc1ccc(S(=O)(=O)Nc2nc3ccccc3nc2Nc2ccc3nsnc3c2)cc1`, the “activity change, negative = inhibition” value is 104% [at 21.6 µM] (inactive). In the case of `CC1CNc2c(cccc2S(=O)(=O)N[C@@H](CCCN=C(N)N)C(=O)N2CC[C@@H](C)C[C@@H]2C(=O)O)C1` (stereo partly drawn), the “activity change, negative = inhibition” value was 245% (inactive). Regarding `NCC1CCC(C(=O)O)CC1` (stereo not drawn), the “activity change, negative = inhibition” value was 39.8% (inactive).

For `CN1CCN2c3ncccc3Cc3ccccc3C2C1` (stereo not drawn), the “activity change, negative = inhibition” value is 34.7% (inactive). Take `CN(C)CCN(Cc1ccc(Cl)cc1)c1ccccn1`: the “activity change, negative = inhibition” value is 57.8% (inactive). Turning to `O=S(=O)(O)c1ccc2cc(N=Nc3cc(S(=O)(=O)O)c4cccnc4c3O)ccc2c1`, the “activity change, negative = inhibition” value was -15.4% (inactive). As to `O=[N+]([O-])c1ccc(Nc2ccccc2-c2ccccc2)c2nonc12`, the “activity change, negative = inhibition” value is -15.9% (inactive). Turning to `CC(C)CNc1ccnc(NCc2csc(-c3ccccc3)n2)n1`, the “activity change, negative = inhibition” value is -72.8% (inactive).

Take `CC(C)C[C@@H](N)[C@H](O)C(=O)N[C@H](C(=O)N[C@H](C(=O)N[C@@H](CC(=O)O)C(=O)O)C(C)C)C(C)C`: the “activity change, negative = inhibition” value was 76.8% (inactive).

Consider `O[C@@H](COc1cccc2ncccc12)CN1CCN(C2c3ccccc3[C@@H]3[C@H](c4ccccc42)C3(F)F)CC1` (stereo partly drawn), for which the “activity change, negative = inhibition” value is 430% (inactive). Still for that read-out and setting: next, `CCCCC[C@H](O)C=C[C@H]1[C@H](O)CC(=O)[C@H]1CC=CCCCC(=O)O`: -25.6% (inactive); `CCCCc1ccc(NS(=O)(=O)c2ccc(C)c(C(=O)N3CCN(c4cccc(C)c4C)CC3)c2)cc1`: 22.2% (inactive); `COc1nc(C)cnc1NS(=O)(=O)c1cccnc1-c1ccc(-c2nnco2)cc1`: 83.7% (inactive).

Regarding `OC1CCC(Nc2ncc3nc(Nc4c(F)cc(F)cc4F)n([C@@H]4CCOC4)c3n2)CC1` (stereo partly drawn), the “activity change, negative = inhibition” value is 25.7% (inactive).

For another test, the target named is Cytochrome P450 2D6 (Homo sapiens) (UniProt P10635). Nature of the test: Cytochrome P450 family 2 subfamily D member 6 (CYP2D6) small molecule antagonists: luciferase biochemical (cell-free) qHTS assay (AID 1645840; active = well fitted curve in the direction sought with a large enough effect in the repeat runs; an effect the other way counts as inactive or inconclusive; note: nearly all actives have a fitted effect of over 55% in size; note: potency is the fitted concentration of half-maximal effect). To be noted: P450-Glo CYP2D6 enzyme, luciferin luminescence, 1 h; series mostly up to 57.4 µM; activity change, negative = inhibition: at the top concentration. The method in brief:
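P450-Glo CYP2D6 system: proluciferin substrate converted by enzyme to luciferin, read by luminescence proportional to activity. Enzyme-substrate mix with compound 10 min at room temperature, then NADPH regeneration 1 h before detection reagent.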
Take `Cc1nc2c([nH]1)CCN(C(=O)c1ccc(NC(=O)c3ccccc3-c3ccccc3)cc1)c1ccccc1-2`: the Potency was 4.77 µM (active). On to `CN(C)CCN(Cc1ccc(Cl)cc1)c1ccccn1`, for which the Potency is 0.0692 µM (active). On to `O=S(=O)(O)c1ccc2cc(N=Nc3cc(S(=O)(=O)O)c4cccnc4c3O)ccc2c1`, for which the “activity change, negative = inhibition” value is 14.7% (inactive). Consider `OC[C@H]1O[C@@H](OCCc2ccc(O)cc2)[C@H](O)[C@@H](O)[C@H]1O`, for which the “activity change, negative = inhibition” value is 6.95% (inactive). Turning to `CC(C)CNc1ccnc(NCc2csc(-c3ccccc3)n2)n1`, the Potency was 1.2 µM (active). In the case of `O=C(CCCN1CCN(c2ccc(F)cc2)CC1)NC1c2ccccc2CSc2ccccc21` (stereo not drawn), the Potency is 4.36 µM (active). Take `c1cc(OCCN2CCCCC2)cc(-c2n[nH]c3ccc(-c4ncn[nH]4)cc23)c1`: the Potency was 15.1 µM (active). `O[C@@H](COc1cccc2ncccc12)CN1CCN(C2c3ccccc3[C@@H]3[C@H](c4ccccc42)C3(F)F)CC1` (stereo partly drawn): the Potency is 13.8 µM (active) and 10.7 µM (active).

As to `CCNC(=O)c1noc(-c2cc(C(C)C)c(O)cc2O)c1-c1ccc(CN2CCOCC2)cc1`, the Potency is 1.34 µM (active). Consider `c1ccc(CNc2nc(N3CCOc4ccccc43)nc3c2CCCC3)cc1`, for which the Potency was 3.01 µM (active). Consider `CCCCC[C@H](O)C=C[C@H]1[C@H](O)CC(=O)[C@H]1CC=CCCCC(=O)O`, for which the “activity change, negative = inhibition” value is 11.5% (inactive).

With `CCc1cccc(CC)c1NC(=O)N1Cc2[nH]nc(NC(=O)c3ccc(N4CCN(C)CC4)cc3)c2C1`, the “activity change, negative = inhibition” value was -2.01% (inactive).

A further test has as its target Cytochrome P450 2C9 (Homo sapiens) (UniProt P11712). Briefly: Cytochrome P450 family 2 subfamily C member 9 (CYP2C9) small molecule antagonists: luciferase biochemical (cell-free) qHTS assay (AID 1645842; active = well fitted curve in the direction sought with a large enough effect in the repeat runs; an effect the other way counts as inactive or inconclusive; note: nearly all actives have a fitted effect of over 55% in size; note: potency is the fitted concentration of half-maximal effect). To be noted: P450-Glo CYP2C9 enzyme assay, luciferin luminescence; series mostly up to 57.4 µM; activity change, negative = inhibition: at the top concentration. The procedure, abridged: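 P450-Glo CYP2C9 system: proluciferin substrate with enzyme in mix containing 0.4% BSA, 10 min at room temperature, then NADPH regeneration solution added and incubated 1 h at 37C. Detection reagent stopped reaction; luminescence read after 20 min as RLU.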
Consider `Cc1nc2c([nH]1)CCN(C(=O)c1ccc(NC(=O)c3ccccc3-c3ccccc3)cc1)c1ccccc1-2`, for which the “activity change, negative = inhibition” value was 12.5% (inactive). Same read-out and setting: next, `O=S(=O)(O)c1ccc2cc(N=Nc3cc(S(=O)(=O)O)c4cccnc4c3O)ccc2c1`: -3.25% (inactive).

Consider `OC[C@H]1O[C@@H](OCCc2ccc(O)cc2)[C@H](O)[C@@H](O)[C@H]1O`, for which the “activity change, negative = inhibition” value was 13.1% (inactive). `CC(C)CNc1ccnc(NCc2csc(-c3ccccc3)n2)n1`: the Potency is 10.7 µM (active).

On to `O=C(CCCN1CCN(c2ccc(F)cc2)CC1)NC1c2ccccc2CSc2ccccc21` (stereo not drawn), for which the Potency was 8.71 µM (active).

For the compound `c1cc(OCCN2CCCCC2)cc(-c2n[nH]c3ccc(-c4ncn[nH]4)cc23)c1`, the “activity change, negative = inhibition” value is -2.15% (inactive). Regarding `O[C@@H](COc1cccc2ncccc12)CN1CCN(C2c3ccccc3[C@@H]3[C@H](c4ccccc42)C3(F)F)CC1` (stereo partly drawn), the Potency is 10.7 µM (active). Consider `CCNC(=O)c1noc(-c2cc(C(C)C)c(O)cc2O)c1-c1ccc(CN2CCOCC2)cc1`, for which the Potency was 2.39 µM (active).

For `c1ccc(CNc2nc(N3CCOc4ccccc43)nc3c2CCCC3)cc1`, the Potency is 1.9 µM (active). As to `CCCCC[C@H](O)C=C[C@H]1[C@H](O)CC(=O)[C@H]1CC=CCCCC(=O)O`, the “activity change, negative = inhibition” value was -14.1% (inactive). Turning to `CC1=C(C(=O)Nc2cc3cn[nH]c3cc2F)C(c2ccc(C(F)(F)F)cc2)CC(=O)N1` (stereo not drawn), the Potency is 19 µM (active). Consider `CCc1cccc(CC)c1NC(=O)N1Cc2[nH]nc(NC(=O)c3ccc(N4CCN(C)CC4)cc3)c2C1`, for which the “activity change, negative = inhibition” value was -2.4% (inactive).

Tested on in a further test: not listed separately
Briefly: Primary qHTS for inhibitors of nuclear receptor binding SET domain protein 2 (NSD2) in an isogenic RCH-ACV NSD2 p.E1099K mutant (9B) (AID 1645876). Note: nearly all actives have a fitted effect of over 70% in size. Note: potency is the fitted concentration of half-maximal effect. To be noted: RCH-ACV (leukaemia line) NSD2 E1099K (9B) viability, CellTiter-Glo, 72 h; series mostly up to 44.9 µM; activity change, negative = viability loss: at the top concentration.
Consider `Cc1ccc(S(=O)(=O)Nc2nc3ccccc3nc2Nc2ccc3nsnc3c2)cc1`, for which the “activity change, negative = viability loss” value is -0.735% [at 17.3 µM] (inactive).

For `Nc1ncnc2c1ncn2[C@@H]1O[C@H](CO)[C@@H](O)[C@@H]1O`, the Potency was 16.6 µM (active). The same measure, in the same setting: the value for `CN(C)N=Nc1nc[nH]c1C(N)=O` was 2.95 µM (active). Consider `CC1CNc2c(cccc2S(=O)(=O)N[C@@H](CCCN=C(N)N)C(=O)N2CC[C@@H](C)C[C@@H]2C(=O)O)C1` (stereo partly drawn), for which the compound was classed as inactive.

For the compound `Cc1cc2c(cc1C1(c3ccc(C(=O)O)cn3)CC1)C(C)(C)CCC2(C)C`, the “activity change, negative = viability loss” value was 5.08% (inactive).

For the compound `NCC1CCC(C(=O)O)CC1` (stereo not drawn), the “outcome” value is “inactive [at 17.3 µM]”.

Consider `CN1CCN2c3ncccc3Cc3ccccc3C2C1` (stereo not drawn), for which the “activity change, negative = viability loss” value is 3.71% (inactive). Same read-out and setting: next, `CN(C)CCN(Cc1ccc(Cl)cc1)c1ccccn1`: -18% (inactive). On to `O=C1C(c2c(O)[nH]c3ccccc23)=Nc2ccccc21`, for which the Potency is 8.93 µM (active) and inactive. On to `CN1CC(=O)NC1=NC(=O)Nc1cccc(Cl)c1`, for which the “activity change, negative = viability loss” value is 3.93% (inactive). Turning to `CCCCC(C)(C)[C@H](O)C=C[C@H]1[C@H](O)CC(=O)[C@H]1CC=CCCCC(=O)O`, the “activity change, negative = viability loss” value was -5.97% (inactive). `O=S(=O)(O)c1ccc2cc(N=Nc3cc(S(=O)(=O)O)c4cccnc4c3O)ccc2c1`: the “activity change, negative = viability loss” value was -24.7% (inactive).

`Cc1cccc(-c2[nH]c(C(C)(C)C)nc2-c2ccc3c(c2)OCO3)n1`: the Potency is 4.61 µM (active) and 4.17 µM (active). As for `O=[N+]([O-])c1ccc(Nc2ccccc2-c2ccccc2)c2nonc12`, the Potency was 20.9 µM (active). In the case of `CC(C)CNc1ccnc(NCc2csc(-c3ccccc3)n2)n1`, the Potency was 5.9 µM (active). For the compound `CC(C)C[C@@H](N)[C@H](O)C(=O)N[C@H](C(=O)N[C@H](C(=O)N[C@@H](CC(=O)O)C(=O)O)C(C)C)C(C)C`, the “activity change, negative = viability loss” value is 5.48% (inactive). Regarding `c1cc(OCCN2CCCCC2)cc(-c2n[nH]c3ccc(-c4ncn[nH]4)cc23)c1`, the Potency is 16.6 µM (active). Turning to `CC(C)(CO)[C@@H](O)C(=O)NCCC(=O)O`, the outcome was inactive. Consider `O[C@@H](COc1cccc2ncccc12)CN1CCN(C2c3ccccc3[C@@H]3[C@H](c4ccccc42)C3(F)F)CC1` (stereo partly drawn), for which the Potency is 15 µM (active). `CCNC(=O)c1noc(-c2cc(C(C)C)c(O)cc2O)c1-c1ccc(CN2CCOCC2)cc1`: the Potency was 18.3 nM (active) and 11.8 nM (active). Turning to `CCOc1ccccc1N=Nc1c(C)[nH]n(-c2nc(-c3ccccc3)cs2)c1=O`, the “activity change, negative = viability loss” value was 8.03% (inactive). As to `CCCCC[C@H](O)C=C[C@H]1[C@H](O)CC(=O)[C@H]1CC=CCCCC(=O)O`, the Potency is 0.417 µM (active).

Consider `CCOC(=O)c1c(CSc2ccccc2)n(C)c2cc(Br)c(O)c(CN(C)C)c12`, for which the Potency was 18.6 µM (active). On to `COc1nc(C)cnc1NS(=O)(=O)c1cccnc1-c1ccc(-c2nnco2)cc1`, for which the “activity change, negative = viability loss” value was -4.24% (inactive). For the compound `COc1ccc2c(c1)c(C1=C(c3c[nH]c4ccccc34)C(=O)NC1=O)cn2CCCN(C)C`, the Potency is 7.42 µM (active). As to `OC1CCC(Nc2ncc3nc(Nc4c(F)cc(F)cc4F)n([C@@H]4CCOC4)c3n2)CC1` (stereo partly drawn), the “activity change, negative = viability loss” value was -23.2% (inactive).

With `NC[C@H]1O[C@H](O[C@@H]2[C@@H](O)[C@@H](O[C@H]3O[C@H](CO)[C@@H](O)[C@H](N)[C@@H]3O)[C@H](N)C[C@@H]2N)[C@H](O)[C@@H](O)[C@H]1O`, the compound was called inactive. On to `Cc1cc(NC(=O)Nc2ccc(N(C)C)cc2)c2cc(F)cc(F)c2n1`, for which the “activity change, negative = viability loss” value was -21.1% [at 17.3 µM] (inactive). On to `N#CC(c1ccnc(NCCc2cccnc2)n1)c1nc2ccccc2s1` (stereo not drawn), for which the Potency is 14.8 µM (active). `CCc1cccc(CC)c1NC(=O)N1Cc2[nH]nc(NC(=O)c3ccc(N4CCN(C)CC4)cc3)c2C1`: the Potency is 817 nM (active) and 1.18 µM (active).
